Assay results as given in PMC7862700, “An all-to-all approach to the identification of sequence-specific readers for epigenetic DNA modifications on cytosine”.

Assays:
Assay in all cases: DAPPL (digital affinity profiling via proximity ligation, sequencing); 10 mM Tris-HCl pH 7.5, 50 mM NaCl, 1 mM DTT, 4% glycerol, room temperature, 30 min; GST-TFs on glutathione beads, 16-mer random dsDNA library, 0.1% formaldehyde crosslink after washing; high values mean tight binding
FEV = target: T1, FEV (Homo sapiens, UniProt Q99581 1-238); conditions: protein: recombinant; tags: N-terminal GST; dsDNA, one strand shown
T1 sequence: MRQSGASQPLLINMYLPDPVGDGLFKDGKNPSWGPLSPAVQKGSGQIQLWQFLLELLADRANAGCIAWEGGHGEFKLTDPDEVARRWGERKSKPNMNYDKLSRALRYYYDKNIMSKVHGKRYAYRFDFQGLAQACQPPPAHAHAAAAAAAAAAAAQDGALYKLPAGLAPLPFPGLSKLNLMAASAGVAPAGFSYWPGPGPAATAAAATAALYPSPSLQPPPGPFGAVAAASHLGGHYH
Outline: (§1)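 Binding signal is each hexamer's read frequency for a factor divided by its frequency in the tag-only sample. The factors were GST-fused human transcription factors from yeast, captured on glutathione beads, DNA-barcoded and pooled with that sample. Pools were incubated with 200 nmole of a random double-stranded 16-mer DNA library in Tris/NaCl/DTT/glycerol buffer at room temperature for 30 min, then washed, crosslinked with 0.1% formaldehyde, proximity-ligated with BsaI/T4 ligase (1 h, 37 °C), PCR-amplified and sequenced on an Illumina NextSeq500.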

ETV5 = ETV5 (Homo sapiens, UniProt P41161 1-510); conditions: protein: recombinant; tags: N-terminal GST; dsDNA, one strand shown
Outline: as §1

HSF1 = HSF1 (Homo sapiens, UniProt Q00613 1-529); conditions: protein: recombinant; tags: N-terminal GST; chain copies: 3; dsDNA, one strand shown
Outline: as §1

SPIC = target: T2, SPIC (Homo sapiens, UniProt Q8N5J4 1-248); conditions: protein: recombinant; tags: N-terminal GST; dsDNA, one strand shown
T2 sequence: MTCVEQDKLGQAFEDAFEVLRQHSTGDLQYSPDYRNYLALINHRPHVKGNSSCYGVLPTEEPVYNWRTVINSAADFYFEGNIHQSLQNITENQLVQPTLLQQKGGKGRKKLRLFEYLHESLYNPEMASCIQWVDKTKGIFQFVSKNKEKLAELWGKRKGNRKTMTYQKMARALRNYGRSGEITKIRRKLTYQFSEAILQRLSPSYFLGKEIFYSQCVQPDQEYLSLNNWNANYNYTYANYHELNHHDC
Outline: as §1

ELF4 = ELF4 (Homo sapiens, UniProt Q99607 1-663); conditions: protein: recombinant; tags: N-terminal GST; dsDNA, one strand shown
Outline: as §1

ELK4 = target: T3, ELK4 (Homo sapiens, UniProt P28324-2 1-405); conditions: protein: recombinant; tags: N-terminal GST; dsDNA, one strand shown
T3 sequence: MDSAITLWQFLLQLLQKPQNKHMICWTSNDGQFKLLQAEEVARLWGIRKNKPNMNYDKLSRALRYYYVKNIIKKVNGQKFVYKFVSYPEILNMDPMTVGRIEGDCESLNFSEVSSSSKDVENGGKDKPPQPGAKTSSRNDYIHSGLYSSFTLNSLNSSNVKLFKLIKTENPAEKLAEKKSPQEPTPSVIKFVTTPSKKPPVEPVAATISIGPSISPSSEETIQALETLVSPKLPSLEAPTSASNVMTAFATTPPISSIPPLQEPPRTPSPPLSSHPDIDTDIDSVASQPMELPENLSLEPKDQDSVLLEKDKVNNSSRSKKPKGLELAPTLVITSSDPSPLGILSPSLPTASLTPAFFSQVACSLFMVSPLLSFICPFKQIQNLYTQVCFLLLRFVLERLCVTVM
Outline: as §1

ETV2 = target: T4, ETV2 (Homo sapiens, UniProt O00321 1-342); conditions: protein: recombinant; tags: N-terminal GST; dsDNA, one strand shown
T4 sequence: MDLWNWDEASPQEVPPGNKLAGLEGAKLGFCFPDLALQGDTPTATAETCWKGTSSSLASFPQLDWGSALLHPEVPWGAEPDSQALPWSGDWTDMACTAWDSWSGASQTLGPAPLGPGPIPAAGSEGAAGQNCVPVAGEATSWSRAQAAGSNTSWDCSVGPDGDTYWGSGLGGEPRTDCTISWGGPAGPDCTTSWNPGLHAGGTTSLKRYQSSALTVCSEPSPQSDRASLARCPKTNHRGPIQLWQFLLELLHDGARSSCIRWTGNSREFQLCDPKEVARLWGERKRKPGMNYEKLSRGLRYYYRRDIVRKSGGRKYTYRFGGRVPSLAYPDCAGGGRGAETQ
Outline: as §1

ELF3 = target: T5, ELF3 (Homo sapiens, UniProt P78545 1-371); conditions: protein: recombinant; tags: N-terminal GST; dsDNA, one strand shown
T5 sequence: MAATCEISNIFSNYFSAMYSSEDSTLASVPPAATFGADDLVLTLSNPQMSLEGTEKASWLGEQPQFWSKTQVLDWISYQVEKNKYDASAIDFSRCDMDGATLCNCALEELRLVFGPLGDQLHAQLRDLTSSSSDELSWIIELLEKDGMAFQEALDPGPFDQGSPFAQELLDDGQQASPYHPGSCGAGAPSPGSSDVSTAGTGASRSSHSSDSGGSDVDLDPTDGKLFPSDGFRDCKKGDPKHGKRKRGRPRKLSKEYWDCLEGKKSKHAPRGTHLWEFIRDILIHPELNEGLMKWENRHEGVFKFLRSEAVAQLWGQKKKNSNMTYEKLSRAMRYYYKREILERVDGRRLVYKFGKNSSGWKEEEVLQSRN
Outline: as §1

CRX = CRX (Homo sapiens, UniProt O43186 1-299); conditions: protein: recombinant; tags: N-terminal GST; dsDNA, one strand shown
Outline: as §1

ETV1 = ETV1 (Homo sapiens, UniProt P50549 1-477); conditions: protein: recombinant; tags: N-terminal GST; dsDNA, one strand shown
Outline: as §1

ERF = target: T6, ERF (Homo sapiens, UniProt P50548 1-548); conditions: protein: recombinant; tags: N-terminal GST; dsDNA, one strand shown
T6 sequence: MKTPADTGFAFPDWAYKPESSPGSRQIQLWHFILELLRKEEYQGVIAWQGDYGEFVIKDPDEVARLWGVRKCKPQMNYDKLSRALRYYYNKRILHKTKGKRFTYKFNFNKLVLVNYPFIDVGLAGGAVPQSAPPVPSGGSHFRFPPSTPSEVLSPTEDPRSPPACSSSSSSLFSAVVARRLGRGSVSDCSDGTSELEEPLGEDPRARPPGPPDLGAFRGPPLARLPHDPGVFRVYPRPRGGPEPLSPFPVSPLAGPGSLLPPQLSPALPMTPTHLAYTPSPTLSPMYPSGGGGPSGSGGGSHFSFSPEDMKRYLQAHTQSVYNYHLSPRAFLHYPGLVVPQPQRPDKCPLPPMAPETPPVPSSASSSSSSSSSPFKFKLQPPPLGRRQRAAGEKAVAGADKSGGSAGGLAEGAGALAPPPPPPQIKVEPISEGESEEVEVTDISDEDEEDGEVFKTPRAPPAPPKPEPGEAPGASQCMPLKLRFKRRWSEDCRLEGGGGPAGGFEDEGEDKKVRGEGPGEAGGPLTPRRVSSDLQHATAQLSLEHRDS
Outline: as §1

ETV3L = target: T7, ETV3L (Homo sapiens, UniProt Q6ZN32 1-361); conditions: protein: recombinant; tags: N-terminal GST; dsDNA, one strand shown
T7 sequence: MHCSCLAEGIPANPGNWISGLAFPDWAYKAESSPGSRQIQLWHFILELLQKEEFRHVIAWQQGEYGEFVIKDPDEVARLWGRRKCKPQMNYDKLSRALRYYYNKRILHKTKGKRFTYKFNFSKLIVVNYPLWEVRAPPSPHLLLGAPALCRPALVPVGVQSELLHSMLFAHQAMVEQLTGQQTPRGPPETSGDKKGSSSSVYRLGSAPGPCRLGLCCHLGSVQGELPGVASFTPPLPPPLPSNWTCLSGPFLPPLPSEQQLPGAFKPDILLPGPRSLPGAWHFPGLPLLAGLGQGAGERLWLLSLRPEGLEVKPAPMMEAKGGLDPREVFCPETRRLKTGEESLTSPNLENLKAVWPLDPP
Outline: as §1

ETS2 = target: T8, ETS2 (Homo sapiens, UniProt P15036 1-469); conditions: protein: recombinant; tags: N-terminal GST; dsDNA, one strand shown
T8 sequence: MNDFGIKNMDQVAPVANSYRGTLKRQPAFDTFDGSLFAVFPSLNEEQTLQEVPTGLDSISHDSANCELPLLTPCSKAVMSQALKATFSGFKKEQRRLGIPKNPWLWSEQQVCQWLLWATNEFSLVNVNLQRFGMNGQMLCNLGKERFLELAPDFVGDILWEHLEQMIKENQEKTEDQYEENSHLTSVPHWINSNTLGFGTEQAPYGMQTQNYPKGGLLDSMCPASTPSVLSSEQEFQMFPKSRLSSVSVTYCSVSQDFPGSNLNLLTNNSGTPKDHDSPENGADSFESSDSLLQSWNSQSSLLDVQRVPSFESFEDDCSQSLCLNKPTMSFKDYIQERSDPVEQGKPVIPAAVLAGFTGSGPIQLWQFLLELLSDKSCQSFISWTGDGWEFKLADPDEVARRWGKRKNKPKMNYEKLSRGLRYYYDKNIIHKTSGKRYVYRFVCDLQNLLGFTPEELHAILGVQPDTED
Outline: as §1

SPDEF = target: T9, SPDEF (Homo sapiens, UniProt O95238 1-335); conditions: protein: recombinant; tags: N-terminal GST; dsDNA, one strand shown
T9 sequence: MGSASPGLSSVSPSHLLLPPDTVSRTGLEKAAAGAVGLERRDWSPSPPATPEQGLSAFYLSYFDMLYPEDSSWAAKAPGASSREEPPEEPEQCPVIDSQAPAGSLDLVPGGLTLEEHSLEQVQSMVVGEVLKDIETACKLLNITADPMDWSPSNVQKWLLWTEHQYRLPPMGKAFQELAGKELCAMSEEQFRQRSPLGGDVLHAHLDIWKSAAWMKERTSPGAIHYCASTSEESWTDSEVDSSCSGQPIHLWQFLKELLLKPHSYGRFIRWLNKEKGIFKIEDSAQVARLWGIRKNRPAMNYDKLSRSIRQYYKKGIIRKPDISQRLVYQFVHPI
Outline: as §1

ETV7 = target: T10, ETV7 (Homo sapiens, UniProt Q9Y603 1-341); conditions: protein: recombinant; tags: N-terminal GST; dsDNA, one strand shown
T10 sequence: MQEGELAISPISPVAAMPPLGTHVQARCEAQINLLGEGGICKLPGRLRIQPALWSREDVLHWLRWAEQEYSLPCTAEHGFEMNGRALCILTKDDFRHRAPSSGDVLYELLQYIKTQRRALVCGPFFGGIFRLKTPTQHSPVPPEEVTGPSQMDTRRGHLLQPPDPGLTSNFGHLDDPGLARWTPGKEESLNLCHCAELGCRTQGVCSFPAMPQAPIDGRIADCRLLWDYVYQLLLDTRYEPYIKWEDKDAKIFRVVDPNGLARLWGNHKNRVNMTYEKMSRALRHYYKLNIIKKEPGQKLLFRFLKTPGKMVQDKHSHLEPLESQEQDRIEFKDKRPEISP
Outline: as §1

ELF5 = target: T11, ELF5 (Homo sapiens, UniProt Q9UKW6-2 1-255); conditions: protein: recombinant; tags: N-terminal GST; dsDNA, one strand shown
T11 sequence: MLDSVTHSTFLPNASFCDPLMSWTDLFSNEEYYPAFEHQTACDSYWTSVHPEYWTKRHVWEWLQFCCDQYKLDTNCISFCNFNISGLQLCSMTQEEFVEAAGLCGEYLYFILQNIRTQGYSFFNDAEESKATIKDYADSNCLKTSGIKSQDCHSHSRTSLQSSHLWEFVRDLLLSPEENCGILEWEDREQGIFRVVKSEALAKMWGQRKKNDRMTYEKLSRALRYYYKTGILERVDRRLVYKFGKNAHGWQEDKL
Outline: as §1

ETV3 = target: T12, ETV3 (Homo sapiens, UniProt P41162-2 1-143); conditions: protein: recombinant; tags: N-terminal GST; dsDNA, one strand shown
T12 sequence: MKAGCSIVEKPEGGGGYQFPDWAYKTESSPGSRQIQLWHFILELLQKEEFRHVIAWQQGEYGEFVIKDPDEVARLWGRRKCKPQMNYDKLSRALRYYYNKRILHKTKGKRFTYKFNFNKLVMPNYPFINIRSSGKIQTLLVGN
Outline: as §1

ETV6 = ETV6 (Homo sapiens, UniProt P41212 1-452); conditions: protein: recombinant; tags: N-terminal GST; dsDNA, one strand shown
Outline: as §1

Sequence of ETV6 (P41212 whole entry): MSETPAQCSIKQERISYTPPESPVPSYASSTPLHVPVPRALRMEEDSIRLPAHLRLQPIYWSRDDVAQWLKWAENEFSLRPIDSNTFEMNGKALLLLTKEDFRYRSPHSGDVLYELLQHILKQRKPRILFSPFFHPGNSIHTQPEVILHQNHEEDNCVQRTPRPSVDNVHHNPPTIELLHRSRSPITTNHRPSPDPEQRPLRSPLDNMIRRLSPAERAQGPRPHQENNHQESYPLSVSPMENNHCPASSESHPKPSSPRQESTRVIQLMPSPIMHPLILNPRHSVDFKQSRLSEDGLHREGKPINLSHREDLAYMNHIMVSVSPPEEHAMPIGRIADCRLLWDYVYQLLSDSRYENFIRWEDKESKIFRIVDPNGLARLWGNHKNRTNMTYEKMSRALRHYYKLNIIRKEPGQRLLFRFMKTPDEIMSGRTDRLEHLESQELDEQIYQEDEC
Sequence of HSF1 (Q00613 whole entry): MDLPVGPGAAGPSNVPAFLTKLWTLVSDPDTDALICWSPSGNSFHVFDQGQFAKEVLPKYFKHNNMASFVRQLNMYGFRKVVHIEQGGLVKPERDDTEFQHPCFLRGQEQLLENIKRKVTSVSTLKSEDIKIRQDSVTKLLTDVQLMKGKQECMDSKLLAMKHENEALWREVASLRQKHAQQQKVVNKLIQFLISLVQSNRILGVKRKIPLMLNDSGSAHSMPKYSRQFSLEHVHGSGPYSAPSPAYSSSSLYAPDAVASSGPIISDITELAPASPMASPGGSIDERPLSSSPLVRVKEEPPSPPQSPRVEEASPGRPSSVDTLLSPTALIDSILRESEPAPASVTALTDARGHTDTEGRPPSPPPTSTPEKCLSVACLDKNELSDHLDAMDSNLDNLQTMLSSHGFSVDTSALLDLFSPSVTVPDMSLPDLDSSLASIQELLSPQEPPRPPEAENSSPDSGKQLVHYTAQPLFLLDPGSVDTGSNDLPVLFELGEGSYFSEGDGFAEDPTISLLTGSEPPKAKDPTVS
Sequence of ELF4 (Q99607 whole entry): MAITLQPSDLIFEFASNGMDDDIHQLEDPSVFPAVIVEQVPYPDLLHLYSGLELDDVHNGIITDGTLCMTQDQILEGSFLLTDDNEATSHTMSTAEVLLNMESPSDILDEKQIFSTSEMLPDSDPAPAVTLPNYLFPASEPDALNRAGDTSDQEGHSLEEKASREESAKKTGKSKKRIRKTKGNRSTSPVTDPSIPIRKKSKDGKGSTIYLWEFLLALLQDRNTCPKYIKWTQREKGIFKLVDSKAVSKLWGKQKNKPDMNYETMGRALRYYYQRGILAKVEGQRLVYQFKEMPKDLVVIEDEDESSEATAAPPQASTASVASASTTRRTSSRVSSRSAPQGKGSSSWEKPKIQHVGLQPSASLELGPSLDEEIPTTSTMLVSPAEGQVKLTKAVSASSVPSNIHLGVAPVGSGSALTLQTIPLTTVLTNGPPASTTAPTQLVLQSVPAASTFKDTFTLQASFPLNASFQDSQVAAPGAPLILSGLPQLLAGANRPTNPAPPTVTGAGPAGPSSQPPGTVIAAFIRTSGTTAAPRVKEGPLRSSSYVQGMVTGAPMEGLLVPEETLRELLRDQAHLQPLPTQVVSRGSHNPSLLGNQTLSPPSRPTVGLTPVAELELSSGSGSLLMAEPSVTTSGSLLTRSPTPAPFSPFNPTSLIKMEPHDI
Sequence of ETV5 (P41161 whole entry): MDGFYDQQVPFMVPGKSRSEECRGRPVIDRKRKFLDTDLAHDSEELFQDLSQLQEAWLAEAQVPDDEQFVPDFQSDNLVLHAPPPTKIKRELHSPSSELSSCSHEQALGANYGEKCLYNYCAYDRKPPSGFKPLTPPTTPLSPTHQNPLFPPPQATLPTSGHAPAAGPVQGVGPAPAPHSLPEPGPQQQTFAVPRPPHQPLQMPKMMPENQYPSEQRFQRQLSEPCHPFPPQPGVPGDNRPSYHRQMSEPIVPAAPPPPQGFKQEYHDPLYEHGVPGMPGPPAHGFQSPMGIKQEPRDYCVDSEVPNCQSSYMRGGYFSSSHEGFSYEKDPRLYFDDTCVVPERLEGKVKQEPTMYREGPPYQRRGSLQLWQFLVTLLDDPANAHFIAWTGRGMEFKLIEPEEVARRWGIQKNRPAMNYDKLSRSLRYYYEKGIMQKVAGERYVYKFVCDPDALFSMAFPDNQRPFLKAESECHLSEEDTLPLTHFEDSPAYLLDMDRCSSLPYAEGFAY
Sequence of ETV1 (P50549 whole entry): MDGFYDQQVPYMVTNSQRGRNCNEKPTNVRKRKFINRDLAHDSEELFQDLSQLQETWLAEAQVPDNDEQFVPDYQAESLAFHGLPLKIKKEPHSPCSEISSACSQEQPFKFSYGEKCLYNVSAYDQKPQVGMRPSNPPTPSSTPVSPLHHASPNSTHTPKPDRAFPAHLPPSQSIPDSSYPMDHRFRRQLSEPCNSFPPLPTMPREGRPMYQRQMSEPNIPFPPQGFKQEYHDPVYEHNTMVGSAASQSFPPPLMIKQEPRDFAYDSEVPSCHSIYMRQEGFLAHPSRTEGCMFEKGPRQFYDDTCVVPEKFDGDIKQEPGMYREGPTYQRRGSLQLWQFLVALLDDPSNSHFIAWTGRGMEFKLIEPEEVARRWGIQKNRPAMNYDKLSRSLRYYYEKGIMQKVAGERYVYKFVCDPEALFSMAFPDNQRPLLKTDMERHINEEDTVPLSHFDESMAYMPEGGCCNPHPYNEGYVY
Sequence of CRX (O43186 whole entry): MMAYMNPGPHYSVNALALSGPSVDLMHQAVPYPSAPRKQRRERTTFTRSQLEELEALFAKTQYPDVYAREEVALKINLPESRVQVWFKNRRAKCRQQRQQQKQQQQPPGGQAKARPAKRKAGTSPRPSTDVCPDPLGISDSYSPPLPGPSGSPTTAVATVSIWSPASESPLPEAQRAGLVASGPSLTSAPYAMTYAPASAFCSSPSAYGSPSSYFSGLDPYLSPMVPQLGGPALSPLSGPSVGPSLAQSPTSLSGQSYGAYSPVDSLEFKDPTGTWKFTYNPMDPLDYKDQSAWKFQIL

Q: How did the binding signal (FEV) turn out when CATCTC was run?
A: 1.2 fold enrichment (6-mer frequency, TF over GST control)

Q: And the binding signal (ETV5)?
A: 1.29 fold enrichment (6-mer frequency, TF over GST control)

Q: And the binding signal (HSF1)?
A: 1.26 fold enrichment (6-mer frequency, TF over GST control)

Q: And the binding signal (SPIC)?
A: 1.46 fold enrichment (6-mer frequency, TF over GST control)

Q: What about the binding signal (ELF4) of the same sequence?
A: 1.26 fold enrichment (6-mer frequency, TF over GST control)

Q: And the binding signal (ELK4)?
A: 1.42 fold enrichment (6-mer frequency, TF over GST control)

Q: What about the binding signal (ETV2) of the same sequence?
A: 1.4 fold enrichment (6-mer frequency, TF over GST control)

Q: And the binding signal (ELF3)?
A: 1.23 fold enrichment (6-mer frequency, TF over GST control)

Q: What about the binding signal (CRX) of the same sequence?
A: 1.16 fold enrichment (6-mer frequency, TF over GST control)

Q: And the binding signal (ETV1)?
A: 1.26 fold enrichment (6-mer frequency, TF over GST control)

Q: What about the binding signal (ERF) of the same sequence?
A: 1.25 fold enrichment (6-mer frequency, TF over GST control)

Q: What about the binding signal (ETV3L) of the same sequence?
A: 1.32 fold enrichment (6-mer frequency, TF over GST control)

Q: What about the binding signal (ETS2) of the same sequence?
A: 1.36 fold enrichment (6-mer frequency, TF over GST control)

Q: What about the binding signal (SPDEF) of the same sequence?
A: 1.24 fold enrichment (6-mer frequency, TF over GST control)

Q: What about the binding signal (ETV7) of the same sequence?
A: 1.15 fold enrichment (6-mer frequency, TF over GST control)

Q: What about the binding signal (ELF5) of the same sequence?
A: 1.22 fold enrichment (6-mer frequency, TF over GST control)

Q: And the binding signal (ETV3)?
A: 1.29 fold enrichment (6-mer frequency, TF over GST control)

Q: What about the binding signal (ETV6) of the same sequence?
A: 1.26 fold enrichment (6-mer frequency, TF over GST control)
